# HPGD block – HPGD (human) dehydrogenase inhibition; P15428; purified HPGD, NADH fluorescence kinetic, PGE2 substrate; Potency, µM, without a hit: at the top dose activity change, negative = inhibition, usual class: inhibitors; actives 4.3% (n = 150,000); AID 894; active = well fitted inhibition curve with a large enough effect, not every such curve was filed as active; inconclusive = small, poorly fitted or top-dose-only effect, or another doubt; inactive = no such curve, though single readings can be large or run the other way; note: potency is the fitted concentration of half-maximal effect
#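 NADH formation kinetics: reaction with 30 uM PGE2 and 1 mM NAD+ (final), 20 nM enzyme, Tris-HCl pH 8 with Tween 20, after 15 min compound preincubation at room temperature. Fluorescence change, last versus first of five reads.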
# IMPase inh – cell-permeable inhibitors of inositol monophosphatase (IMPase); P97697; CHO-M1 cells, IP1 accumulation, HTRF TR-FRET ratio; inhibition (IP1 accumulation), % at 46.1 µM; 120,000 tested, under 10 active; AID 901; active = well fitted curve in the direction sought with a large enough effect in the signal ratio, not every such curve was filed as active; inconclusive = small, poorly fitted or top-dose-only effect, or a change in a side signal; inactive = no such curve, though single readings can be large or run the other way; the % refers to the signal ratio;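 note: cells stimulated with carbachol in lithium chloride buffer; plate controls were DMSO basal wells for no effect and reference inhibitor wells for full effect; higher means more IMPase inhibition seen as more IP1 and lower FRET ratio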
#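 CHO-M1, 2000 cells/well, cultured 16–30 h; cpd up to 46 uM; carbachol (50 uM solution, stimulation buffer w/ 50 mM LiCl, pH 7.4), 30 min 37C; IP-One TR-FRET, 10 min RT; Ex 320/Em 665, 620; Hill-fit AC50.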
# ALDH1A1 block – blocks purified human ALDH1A1 activity. Purified ALDH1A1, NADH fluorescence, propionaldehyde substrate. P00352. Potency, µM (top dose mostly 75.3 µM), for inactives: at the top dose activity, negative = inhibition, actives largely listed as inhibitors. actives 7.3% (n = 220,000). AID 1030; active = well fitted inhibition curve with a large enough effect, not every such curve was filed as active; inconclusive = small, poorly fitted or top-dose-only effect, or another doubt; inactive = no such curve, though single readings can be large or run the other way;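 note: potency is the fitted concentration of half-maximal effect; plate controls were no enzyme wells and a reference inhibitor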
# IMPase Li cell – cell-permeable IMPase inhibitors with lithium potentiation | CHO-M1 cells, IP1 TR-FRET (IP-One), carbachol + lithium | Potency, µM (highest dose often 59.4 µM), for the others: at the highest dose activity, negative = IMPase inhibition, hits mostly inhibitors | actives 0.35% (n = 210,000);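 note: IP1 builds up when IMPase is blocked and the TR-FRET signal falls; potency is the fitted concentration of half-maximal effect; plate controls were basal vehicle for no effect and high inhibitor control for full effect; nearly all actives have a fitted effect of over 50% in size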
#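 Lithium-sensitised IP1 accumulation assay; M1-expressing CHO cells treated 30 min at 37C with compound. Competitive antibody detection by time-resolved FRET followed a 10 min room-temperature lysis step.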
# PNC inhibitor – inhibitors of perinucleolar compartment assembly. activity change (PNC), negative = inhibition, % at 10 µM. actives 3.1% (n = 140,000). PC3M PTB-GFP, PNC prevalence imaging, 16 h; stronger effect = lower value;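 active = readout at or below -70, meaning at least 70% loss of cells showing the perinucleolar compartment, a nuclear body marking cancer cells; inconclusive = readout between -30 and a set limit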;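 note: plate controls were DMSO wells for no effect and camptothecin positive control wells for full effect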
#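 Read-out is percentage of cells bearing a perinucleolar compartment, from automated 20x imaging of fixed, Hoechst-stained PC3M PTB-GFP cells. Cells were seeded 4 h, then exposed 16 h to compound (23 nl of library stock) in duplicate plates.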
# NPSR antag – neuropeptide S receptor (human) antagonism, cAMP; Potency, µM (series often up to 38.3 µM), inactives show at the highest dose activity change, negative = inhibition, hits mostly inhibitors; CHO-NPSR cells, cAMP TR-FRET, antagonist mode; actives 1% (n = 220,000); AID 1461; Q6W5P4; note: potency is the fitted concentration of half-maximal effect; nearly all actives have a fitted effect of over 50% in size
# Target sequence (Q6W5P4 whole entry, looked up): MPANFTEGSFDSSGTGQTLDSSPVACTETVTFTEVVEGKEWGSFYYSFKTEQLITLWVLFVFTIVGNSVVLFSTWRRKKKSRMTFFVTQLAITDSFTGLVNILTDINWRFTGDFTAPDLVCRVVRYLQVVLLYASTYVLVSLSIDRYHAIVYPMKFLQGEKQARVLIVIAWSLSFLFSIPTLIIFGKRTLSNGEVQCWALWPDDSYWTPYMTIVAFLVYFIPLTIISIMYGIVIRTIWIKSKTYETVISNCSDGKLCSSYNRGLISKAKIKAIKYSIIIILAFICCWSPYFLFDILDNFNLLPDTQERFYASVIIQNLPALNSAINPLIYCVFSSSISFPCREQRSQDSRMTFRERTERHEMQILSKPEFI
# * = called active by the depositor; ? = inconclusive; . = not tested or not shown; [ ] = dose if it differs, or a comment. The list is not random: actives were taken first. Their share in the collection is about 11%. Unless noted, calls come from the whole dose curve; as a rule, active = well fitted curve in the direction sought with a large enough effect; inconclusive = small, poorly fitted or top-dose-only effect, or another doubt; inactive = no such curve, though single readings can be large; an effect the other way counts as inactive or inconclusive. Unless noted, % is set by controls: 0 for no effect and ±100 for the full control effect.
SMILES,HPGD block,IMPase inh,ALDH1A1 block,IMPase Li cell,PNC inhibitor,NPSR antag
C=CCNC(=O)COC(=O)c1nc2nccc(C)n2n1,.,.,13%,-2%,.,7%
COCCCNC(=O)c1ccc(N2CCCC2)c(NS(=O)(=O)c2ccc(C)cc2)c1,-25%,10,14µM*,-2%[38.3 µM],7,-7%[46.1 µM]
O=C1CC(Cc2ccccc2)C(=O)N1CCc1ccc2c(c1)OCO2 (stereo not drawn),-9%,1,18µM*,28%[38.3 µM],48,-6%[46.1 µM]
COc1ccc(/C=C2\SC(=S)N(CC(=O)N3CCN(C)CC3)C2=O)cc1,.,.,.,.,.,-1%
Nc1ncnc2c1ncn2[C@H]1CC[C@@H](CO)O1,-8%,.,-12%,4%,.,.
S=C(NCCOCCOCCNC(=S)Nc1ccccc1)Nc1ccccc1,.,.,13µM*,2%,.,5%
CC1(C)Cn2c(nnc2-c2cccc(O)c2)S1,16µM*,2,?,11%[38.3 µM],39,-7%[46.1 µM]
CCc1nc2sc3ccccc3c(=O)c2c(=O)n1Cc1ccco1,-5%,8[0.0738 µM],?,2%,-28,-22%[46.1 µM]
O=C1NC(=Nc2ccccc2)S/C1=C/c1cccs1,.,.,5%,2%,.,-6%
COc1ccc(S(=O)(=O)NCCSCc2cccs2)cc1,-3%,-2,1µM*,19%[38.3 µM],5,0%[46.1 µM]
COc1ccc(C(c2nnnn2C2CCCCC2)N2CCN(c3ccc(OC)cc3)CC2)cc1 (stereo not drawn),-14%,-4,-4%,12%[38.3 µM],23,-29%[46.1 µM]
O=C(N/N=C/c1ccc(OCC(=O)N2CCCCC2)cc1)c1ccccc1,14µM*,5,18µM*,-3%[38.3 µM],-4,-9%[46.1 µM]
Cc1ccc(S(=O)(=O)c2cccc(S(=O)(=O)N3CCCC3)c2)cc1S(=O)(=O)N1CCCC1,-6%,15,?,24%[38.3 µM],-21,?
CO/N=C(/CNC(=O)c1ccc(F)cc1)c1ccc(Cl)cc1,-5%,7,11%,10%[38.3 µM],65,-19%[46.1 µM]
COc1cc(OC)c(OC)cc1/C=C1\CCC(C2CCCC2)C1=O (stereo not drawn),.,.,2µM*,3%,.,-21%
CCCc1nc(SCc2ccc(Cl)cc2Cl)n[nH]1,16µM*,1,4%,24%[38.3 µM],1,-6%[46.1 µM]
O=C(O)Cn1cc(/C=N/NC(=O)c2cc3cc(Br)ccc3o2)c2ccccc21,.,.,.,.,.,7%
Cc1nn(-c2ccccc2)c(=S)n1-c1ccccc1,-5%,6,10%,17%[38.3 µM],-23,2%[46.1 µM]
COc1ccc(S(=O)(=O)N2Cc3ccccc3CC2C(=O)Nc2nccs2)cc1 (stereo not drawn),-14%,2,5µM*,4%[38.3 µM],24,-13%[46.1 µM]
O=C(CN1CCCc2ccccc21)NC(=O)NCc1ccccc1,.,.,.,.,.,-15%
COc1ccc(Nc2c(-c3ccco3)nc3ccc(C)cn23)cc1,.,.,?,-14%,.,-34%
Cc1ccc(C(=O)NC(=S)Nc2cccc(NC(=O)c3ccccc3)c2)cc1[N+](=O)[O-],-14%,.,16µM*,0%,-93*,-17%
CCN(CC)S(=O)(=O)c1ccc(C(=O)Nc2cccc(C)c2)cc1,-11%,-1,?,36%[38.3 µM],?,?
CCOc1ccc(OCc2ccc(C(=O)N/N=C(\C)c3ccccn3)cc2)cc1,.,.,?,4%,.,-10%
O=c1[nH]c(=S)[nH]nc1Cc1ccccc1,28µM*,-6,?,4%[38.3 µM],21,1%[46.1 µM]
COc1cc2nc(CCc3ccccc3)oc(=O)c2cc1OC,.,.,2%,1%,.,-2%
CCCCN=c1scc(-c2ccc3c(c2)NC(=O)CO3)n1N=C1CCCC1,?,6,3.2µM*,21%[38.3 µM],25,?
COc1ccc(NC(=O)c2ccsc2NC(C)=O)cc1,.,.,-1%,6%,.,12%
CN(C)CCCNC(=O)c1ccc(-c2ccccc2)cc1,-16%,-6,6%,9%[38.3 µM],22,9%[46.1 µM]
